# Bioassay records as filed in PubChem BioAssay.
# Only a selection was taken, and hits are over-represented in it overall.
# HT1080-NT tox = qHTS for induction of synthetic lethality in tumor cells producing 2HG: qHTS for the HT-1080-NT fibrosarcoma cell line | HT-1080-NT fibrosarcoma viability, CellTiter-Glo ATP luminescence, 48 h | Potency, µM (titrated, usually from 46.1 µM), inactives show top-dose activity, negative = less viability, usual class: cytotoxic | 360,000 compounds, 1.6% hits | AID 686970, 2013;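 note: NT is the 2HG producing partner of a matched IDH1 knockdown line; potency is the fitted concentration of half-maximal effect; 0% = DMSO-treated cells and -100% = media-only wells without cells; nearly all actives have a fitted effect of over 55% in size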
#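 HT-1080-NT; 750 cells/well; 5% FBS RPMI; 48 h compound, 37 degrees C; CellTiter-Glo luminescence; curve fitting and curve-class assignment.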
# ALOX12 inh = Primary qHTS assay for inhibitors of human arachidonate 12S-lipoxygenase (ALOX12): Round 2. purified 12hLO, xylenol orange hydroperoxide absorbance. AID 1671190, 2021. 580,000 compounds, 1.1% hits. Potency, µM (top dose mostly 108 µM), for inactives: at the highest dose activity change, negative = inhibition, usual class: inhibitors; note: potency is the fitted concentration of half-maximal effect
# Target sequence (P18054 whole entry, looked up): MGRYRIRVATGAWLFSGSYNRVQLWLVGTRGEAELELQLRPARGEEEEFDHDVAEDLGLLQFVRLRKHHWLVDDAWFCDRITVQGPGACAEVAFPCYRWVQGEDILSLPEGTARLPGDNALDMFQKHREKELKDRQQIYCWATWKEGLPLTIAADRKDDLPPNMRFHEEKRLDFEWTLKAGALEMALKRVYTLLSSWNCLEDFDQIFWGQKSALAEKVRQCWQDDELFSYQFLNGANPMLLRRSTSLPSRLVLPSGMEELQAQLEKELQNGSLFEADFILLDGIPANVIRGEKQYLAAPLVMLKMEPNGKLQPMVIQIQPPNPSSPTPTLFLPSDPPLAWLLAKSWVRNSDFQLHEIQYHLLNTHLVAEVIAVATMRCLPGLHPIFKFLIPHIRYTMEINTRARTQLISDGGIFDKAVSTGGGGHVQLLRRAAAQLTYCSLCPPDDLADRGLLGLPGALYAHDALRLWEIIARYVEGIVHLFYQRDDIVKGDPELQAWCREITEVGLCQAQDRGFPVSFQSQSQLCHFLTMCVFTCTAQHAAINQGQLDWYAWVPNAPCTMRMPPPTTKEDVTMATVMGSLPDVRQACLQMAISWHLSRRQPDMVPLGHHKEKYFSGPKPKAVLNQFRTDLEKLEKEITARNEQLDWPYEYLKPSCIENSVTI
#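 Purified human 12hLO (150 nM final) in 25 mM Hepes, 0.01% Triton X-100, pH 7.0 was preincubated 15 min at room temperature with compound. Then 40 uM arachidonic acid was added, 30 min. Hydroperoxide was read by Fe-XO absorbance ratio 573/405 nm.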
# HT1080 IDH1KD tx = qHTS for induction of synthetic lethality in tumor cells producing 2HG: qHTS for the HT-1080-IDH1KD cell line | HT-1080 IDH1 knockdown viability, ATP luminescence, 48 h | Potency, µM (titrated, usually from 46.1 µM), inactives show top-dose activity, negative = toxicity, hits mostly cytotoxic | 360,000 compounds, 2% hits | AID 686971, 2013;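 note: potency is the fitted concentration of half-maximal effect; 0% = DMSO wells and -100% = cell-free medium wells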
#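 Viability of IDH1-knockdown HT-1080 fibrosarcoma cells was assessed by CellTiter-Glo after 48 h at 37 °C with titrated compound; concentration-effect curves were classified by fit quality and response size.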
# DT40 TDP1 no CPT = qHTS for Inhibitors of human tyrosyl-DNA phosphodiesterase 1 (TDP1): qHTS in cells in absence of CPT; Potency, µM (doses to about 46.2 µM), for the others: at the top dose activity change, negative = growth inhibition, actives largely listed as inhibitors; 420,000 compounds, 15% hits; DT40 Tdp1-/- hTDP1 cells, no CPT, ATP luminescence, 48 h; AID 686978, 2013; note: potency is the fitted concentration of half-maximal effect; nearly all actives have a fitted effect of over 55% in size
#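 Growth of hTDP1-complemented DT40 Tdp1-knockout cells is measured by ATP luminescence after at least 48 hr compound exposure at 37 °C, with DMSO substituting for the 20 nM CPT used in the parallel screen.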
# TDP1 cell CPT = qHTS for Inhibitors of human tyrosyl-DNA phosphodiesterase 1 (TDP1): qHTS in cells in presence of CPT; AID 686979, 2013; chicken DT40 Tdp1-/-;hTDP1 cells + 20 nM CPT, ATP luminescence, 48 h; Potency, µM (titrated, usually from 46.2 µM), for inactives: at the highest dose activity change, negative = growth inhibition, most hits filed as inhibitors; 420,000 compounds, 12% hits; note: potency is the fitted concentration of half-maximal effect; nearly all actives have a fitted effect of over 55% in size
#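 Chicken DT40 Tdp1-/- cells complemented with human TDP1, 400 cells/well, exposed to compounds plus 20 nM camptothecin for at least 48 h at 37 C; viability read as ATP content by CellTiter-Glo luminescence.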
# IL-1B inflam inh = qHTS for Inhibitors of Inflammasome Signaling: IL-1-beta AlphaLISA Primary Screen; THP-1 LPS/ATP IL-1B secretion, AlphaLISA, 16 h; stronger effect = lower value; activity change, % at 57.5 µM; 360,000 compounds, 4.7% hits; AID 743279, 2014; in the data active = activity change below about -50%; inconclusive = mostly about -30% to -49%
#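 Secreted IL-1B measured by AlphaLISA bead assay after 16 h compound exposure of THP-1 cells; compounds (final up to 57.5 uM) added 1 h before LPS (250 ng/mL) and ATP (1.25 mM) stimulation; lower signal means less secretion.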
# An asterisk follows results filed as active; ? = inconclusive; · = no result given; [ ] = remark or other dose. Unless noted, calls come from the whole dose curve; as a rule, active = well fitted curve in the direction sought with a large enough effect; inconclusive = small, poorly fitted or top-dose-only effect, or another doubt; inactive = no such curve, though single readings can be large; an effect the other way counts as inactive or inconclusive. Unless noted, % is set by controls: 0 for no effect and ±100 for the full control effect.
SMILES,HT1080-NT tox,ALOX12 inh,HT1080 IDH1KD tx,DT40 TDP1 no CPT,TDP1 cell CPT,IL-1B inflam inh
CCCN(CCC)Cc1cc(=O)oc2cc(OC)c(Cl)cc12,23.8%,31.6µM*,4.5%,?,?,-13.6
Cc1ccc(Cc2c(-c3ccccc3)nc3c4ccccc4ccn23)cc1,-4.4%,?,-1.9%,20.6µM*,23.1µM*,47.4
O=C1c2c(nc(CNc3ccccc3Cl)n2Cc2ccccc2)NCCN1CC1CC1,·,71.5%[176 µM],·,·,·,·
COc1ccccc1NC(=O)Cc1ccc(-c2ccccc2)cc1,?,-17.4%,?,?,?,-79.5*
Cc1ccc(Cn2c(CCCO)nc3ccccc32)cc1,-18.2%,-12.4%,-19.3%,?,?,7.5
CCOC(=O)c1ccc(-c2ccccc2)cc1,·,6.8%,·,·,·,·
Cc1ccc(N/C(=C\C(=O)c2ccc(Br)cc2)C(F)(F)F)cc1,·,-7.9%,·,·,·,·
Cc1cccc(-c2nc(CSCC(=O)N3CCN(c4ccccn4)CC3)c(C)o2)c1,-15.0%,-9.8%,?,?,20.6µM*,-59.4*
COC(=O)c1ccc2nc(C)cc(Nc3ccc(N(C)C)cc3)c2c1,-19.9%,-14.9%,-16.5%,?,-0.7%,8.3
CC1CC(C)CN(C(=O)c2cc(S(=O)(=O)N3CCCCC3)ccc2Cl)C1 (stereo not given),-2.1%,-3.5%,0.3%,14.6µM*,16.4µM*,47.6
Cc1ccc(O)c(C(CC(=O)NC(C)C)c2ccccc2)c1 (stereo not given),-1.4%,-7.8%,-1.3%,-3.0%,-2.3%,0.0
Cc1cc(C)c(NC(=O)CCN2CCN(Cc3ccccc3)CC2)c(C)c1,-16.5%,0.0%,-18.1%,16.4µM*,?,-2.6
CCc1cccc(NC(=O)N2C[C@@H](F)C[C@H]2C(=O)N2CCCCC2)c1,·,49.9%,·,·,·,·
CC(C)(C)OC(=O)NCCCCCc1cn([C@@H](CO)C(=O)NCCCCCCCCCCC(=O)N2CCN(C(=O)OC(C)(C)C)CC2)nn1,16.4µM*,1.3%,16.4µM*,2.31µM*,2.59µM*,0.0
O=C(NCCc1nc2ccccc2n1Cc1c(F)cccc1Cl)c1ccco1,·,-6.1%,·,?,?,·
CN1CCCCCCN(C(=O)Nc2ccc3c(c2)OCCO3)CCC1=O,·,29.3%,·,·,·,·
CC(c1ccon1)N(C)Cc1cn(C)nc1-c1cccc(Cl)c1 (stereo not given),15.6%,-7.9%,-5.4%,16.4µM*,?,25.5
Cc1cccc(C(=O)N2[C@@H]3CC[C@H]2CC(NC(=O)c2cnc(C)cn2)C3)c1 (stereo not given in full),·,27.6%,·,·,·,·
Cc1c(NC(=O)c2ccc(Br)o2)cccc1-c1nc2ccccc2o1,·,3.0%,·,23.1µM*,25.9µM*,·
Nc1ccc(-n2nnnc2CN2CCOCC2)cc1,13.9%,0.5%,?,-1.7%,10.5%,-13.6
COc1ccc(NC(=O)CSc2nc3sc(C)cc3c(=O)n2C)c(OC)c1,?,17.2%,-12.6%,18.4µM*,?,36.7
O=C(CCN1C(=O)/C(=C/c2cccs2)SC1=S)N1CCCCC1,?,-7.4%,?,7.31µM*,5.8µM*,-104.0*
O=C(NCCCCc1ccccc1)Nc1cccc(F)c1,?,2.2%,?,23.1µM*,?,-98.7*
O=C(CN1CCCC1)N1CCCc2c1c(=O)oc1ccc(OCc3ccccc3)cc21,?,-9.0%,?,?,?,-7.7
COc1ccc(NC(=O)Cn2cc(S(=O)(=O)Cc3ccccc3)c3ccccc32)c(OC)c1,-19.1%,-21.3%,0.3%,4.7%,4.5%,15.8
SMILES,HT1080-NT tox,ALOX12 inh,HT1080 IDH1KD tx,DT40 TDP1 no CPT,TDP1 cell CPT,IL-1B inflam inh
COc1cc2c(cc1OC)C(c1cccs1)N(C(=O)c1ccncc1)CC2 (stereo not given),?,3.3%,13µM*,?,13µM*,0.0
COCCNC(=O)[C@H]1C[C@H](Oc2ccccc2)CN1C(=O)Nc1ccccc1,·,27.5%,·,·,·,·
C[C@@]12CCC=C[C@H]1[C@H](c1ccc(/C=C/c3ccccc3)cc1F)N(Cc1ccccc1)C2=O,?,?,?,20.6µM*,14.6µM*,-18.6
Cc1ccc(S(=O)(=O)/N=C(/Nc2ccc(F)cc2F)c2ccc(F)cc2)cc1,22.9%,6.6%,6.7%,1.4%,0.1%,5.9
CC1(C)N=C(N)N=C(N)N1c1ccc(OCCCOc2ccccc2)c(Cl)c1,?,9.7%,2.06µM*,2.31µM*,1.84µM*,?
CCOc1ccc(NC(=S)NC(=O)/C=C/c2ccco2)cc1,-25.6%,-17.2%,-10.9%,18.4µM*,?,-20.3
Fc1ccccc1NC(=S)NCCc1ccc(Cl)cc1,-17.8%,39.8µM*,-18.0%,-24.1%,?,?
O=C(CSc1nc2ccccc2c(=O)n1Cc1ccco1)c1ccc(F)cc1,-5.5%,3.1%,?,23.1µM*,11.6µM*,0.1
COc1ccccc1CNC(=O)Cc1c(C)c2cc3c(C)coc3c(C)c2oc1=O,·,-23.5%,·,11.6µM*,16.4µM*,·
CCOC(=O)c1cccc(NC(=O)c2ccc3c(c2)nnn3C2CCCC2)c1,·,-5.3%,·,?,?,·
CS(=O)(=O)c1ccc(C(=O)N2CCN(S(=O)(=O)c3ccc(C4CCCCC4)cc3)CC2)cc1,-7.8%,-3.1%,-7.6%,-23.8%,?,17.7
CCN(CC)S(=O)(=O)c1cc(NC(=O)CSc2nc3c(cc2C#N)C(=O)CC(C)(C)C3)ccc1C,?,12.9%,?,18.4µM*,?,-57.4*
CN1C(=O)c2ccccc2NC1c1cc2ccccc2[nH]c1=O (stereo not given),·,7.08µM*,·,·,·,·
Cc1nc(C(=O)NC2CCCCC2)sc1C1(C)CC(c2cccc([N+](=O)[O-])c2)=NO1 (stereo not given),2.5%,13.5%,0.5%,23.1µM*,?,1.9
CS(=O)(=O)c1ccc(-c2ccc3c(c2)CC(CNC(=O)C2(N4CCOCC4)CCCCC2)O3)cc1 (stereo not given),·,13.8%,·,16.4µM*,-13.2%[9.04 µM],·
